Unmarked numbers belong to inactive results.

UniProt Q9H336, sequence (Q9H336 whole entry): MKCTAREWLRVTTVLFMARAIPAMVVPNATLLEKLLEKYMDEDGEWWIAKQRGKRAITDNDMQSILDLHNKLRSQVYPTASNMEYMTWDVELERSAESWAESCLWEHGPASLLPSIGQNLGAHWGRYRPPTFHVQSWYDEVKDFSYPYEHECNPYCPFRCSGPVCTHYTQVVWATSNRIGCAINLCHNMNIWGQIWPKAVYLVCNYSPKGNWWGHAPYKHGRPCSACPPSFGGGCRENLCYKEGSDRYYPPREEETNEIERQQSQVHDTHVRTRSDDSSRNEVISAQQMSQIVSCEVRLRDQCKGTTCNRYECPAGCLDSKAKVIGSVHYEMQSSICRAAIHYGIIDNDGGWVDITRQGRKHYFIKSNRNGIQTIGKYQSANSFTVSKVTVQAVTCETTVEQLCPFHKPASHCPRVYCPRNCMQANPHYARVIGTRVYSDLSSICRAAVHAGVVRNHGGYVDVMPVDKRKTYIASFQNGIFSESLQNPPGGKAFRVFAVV
UniProt O75369, sequence (O75369 whole entry): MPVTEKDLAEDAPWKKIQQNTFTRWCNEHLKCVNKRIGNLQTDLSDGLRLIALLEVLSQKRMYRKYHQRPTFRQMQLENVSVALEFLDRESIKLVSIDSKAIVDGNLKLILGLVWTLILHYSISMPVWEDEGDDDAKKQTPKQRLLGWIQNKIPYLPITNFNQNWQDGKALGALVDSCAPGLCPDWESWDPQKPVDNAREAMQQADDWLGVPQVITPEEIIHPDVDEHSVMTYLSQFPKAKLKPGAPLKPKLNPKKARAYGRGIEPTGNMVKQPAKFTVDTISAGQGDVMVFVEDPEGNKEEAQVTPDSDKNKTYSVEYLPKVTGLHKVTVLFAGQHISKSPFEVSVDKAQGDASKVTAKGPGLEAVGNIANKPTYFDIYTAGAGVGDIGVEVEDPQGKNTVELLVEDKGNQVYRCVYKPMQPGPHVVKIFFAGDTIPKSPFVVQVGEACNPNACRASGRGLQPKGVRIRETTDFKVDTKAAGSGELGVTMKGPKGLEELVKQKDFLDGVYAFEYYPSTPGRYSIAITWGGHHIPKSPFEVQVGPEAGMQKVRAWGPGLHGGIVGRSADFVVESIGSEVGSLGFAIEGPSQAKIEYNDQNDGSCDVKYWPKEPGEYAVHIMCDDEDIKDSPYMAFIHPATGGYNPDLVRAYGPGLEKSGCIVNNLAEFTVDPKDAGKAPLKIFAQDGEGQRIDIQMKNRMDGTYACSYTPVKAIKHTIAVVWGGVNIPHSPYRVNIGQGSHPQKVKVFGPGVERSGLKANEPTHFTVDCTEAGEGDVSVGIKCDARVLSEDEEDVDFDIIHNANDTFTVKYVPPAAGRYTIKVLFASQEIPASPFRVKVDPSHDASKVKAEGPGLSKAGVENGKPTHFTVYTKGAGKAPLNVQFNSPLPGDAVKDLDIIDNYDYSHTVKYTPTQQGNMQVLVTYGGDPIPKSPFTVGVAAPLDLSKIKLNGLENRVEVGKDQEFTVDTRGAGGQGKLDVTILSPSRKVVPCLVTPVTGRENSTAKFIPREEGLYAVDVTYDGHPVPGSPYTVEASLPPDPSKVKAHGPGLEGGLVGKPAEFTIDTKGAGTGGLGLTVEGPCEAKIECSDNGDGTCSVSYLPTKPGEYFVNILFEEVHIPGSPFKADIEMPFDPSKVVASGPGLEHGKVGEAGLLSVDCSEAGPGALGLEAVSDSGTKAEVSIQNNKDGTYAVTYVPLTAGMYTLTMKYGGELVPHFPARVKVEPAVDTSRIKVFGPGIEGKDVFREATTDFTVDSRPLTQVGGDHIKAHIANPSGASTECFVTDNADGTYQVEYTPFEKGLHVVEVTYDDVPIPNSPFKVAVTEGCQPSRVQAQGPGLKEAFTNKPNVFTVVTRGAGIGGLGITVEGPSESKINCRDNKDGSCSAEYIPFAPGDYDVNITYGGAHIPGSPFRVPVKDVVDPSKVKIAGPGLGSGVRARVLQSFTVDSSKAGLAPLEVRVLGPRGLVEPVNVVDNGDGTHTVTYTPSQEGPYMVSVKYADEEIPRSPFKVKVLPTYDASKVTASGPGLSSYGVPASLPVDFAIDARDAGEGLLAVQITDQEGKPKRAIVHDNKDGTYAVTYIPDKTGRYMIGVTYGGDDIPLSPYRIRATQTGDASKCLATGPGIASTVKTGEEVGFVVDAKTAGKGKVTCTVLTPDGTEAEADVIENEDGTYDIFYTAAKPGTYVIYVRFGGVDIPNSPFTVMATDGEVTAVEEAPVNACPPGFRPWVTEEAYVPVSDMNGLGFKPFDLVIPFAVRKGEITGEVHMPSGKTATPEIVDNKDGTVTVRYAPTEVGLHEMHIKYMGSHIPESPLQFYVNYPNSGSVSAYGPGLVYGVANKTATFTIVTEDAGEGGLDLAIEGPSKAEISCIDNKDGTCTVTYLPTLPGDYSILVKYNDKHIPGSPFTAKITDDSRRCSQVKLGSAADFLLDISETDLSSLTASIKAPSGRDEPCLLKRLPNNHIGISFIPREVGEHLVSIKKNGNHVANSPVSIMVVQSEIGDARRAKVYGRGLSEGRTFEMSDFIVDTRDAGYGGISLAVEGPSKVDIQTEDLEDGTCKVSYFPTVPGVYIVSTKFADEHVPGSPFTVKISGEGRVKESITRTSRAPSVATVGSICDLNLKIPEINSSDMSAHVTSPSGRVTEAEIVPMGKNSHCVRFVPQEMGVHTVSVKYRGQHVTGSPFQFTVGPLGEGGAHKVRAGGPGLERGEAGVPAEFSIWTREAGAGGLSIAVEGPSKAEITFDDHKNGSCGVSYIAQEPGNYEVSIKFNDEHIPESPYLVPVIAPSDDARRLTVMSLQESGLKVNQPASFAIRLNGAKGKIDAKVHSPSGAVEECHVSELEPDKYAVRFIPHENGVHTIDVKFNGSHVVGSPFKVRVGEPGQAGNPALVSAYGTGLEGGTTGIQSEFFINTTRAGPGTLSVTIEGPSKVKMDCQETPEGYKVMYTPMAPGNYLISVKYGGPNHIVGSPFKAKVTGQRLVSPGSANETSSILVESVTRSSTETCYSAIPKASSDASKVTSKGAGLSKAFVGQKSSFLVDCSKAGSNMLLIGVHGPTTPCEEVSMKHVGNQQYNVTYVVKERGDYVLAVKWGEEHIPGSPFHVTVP
UniProt P29401, sequence (P29401 whole entry): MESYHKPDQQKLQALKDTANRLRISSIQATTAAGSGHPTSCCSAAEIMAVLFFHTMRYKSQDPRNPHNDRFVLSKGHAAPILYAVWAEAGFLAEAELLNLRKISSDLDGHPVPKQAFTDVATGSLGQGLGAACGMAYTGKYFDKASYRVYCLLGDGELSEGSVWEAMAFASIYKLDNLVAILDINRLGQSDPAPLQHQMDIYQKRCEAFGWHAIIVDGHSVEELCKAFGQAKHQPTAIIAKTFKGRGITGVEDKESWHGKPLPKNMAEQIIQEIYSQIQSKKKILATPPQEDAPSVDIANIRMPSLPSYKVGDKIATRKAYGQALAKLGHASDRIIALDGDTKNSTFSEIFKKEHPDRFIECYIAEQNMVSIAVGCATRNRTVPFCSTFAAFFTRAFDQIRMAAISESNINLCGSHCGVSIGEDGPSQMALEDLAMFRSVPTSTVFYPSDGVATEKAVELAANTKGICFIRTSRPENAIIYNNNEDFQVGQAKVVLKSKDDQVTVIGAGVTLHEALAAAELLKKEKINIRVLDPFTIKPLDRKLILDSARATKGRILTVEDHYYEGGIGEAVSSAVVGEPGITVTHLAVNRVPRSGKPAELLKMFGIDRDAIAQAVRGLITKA
UniProt P02788, sequence (P02788 whole entry): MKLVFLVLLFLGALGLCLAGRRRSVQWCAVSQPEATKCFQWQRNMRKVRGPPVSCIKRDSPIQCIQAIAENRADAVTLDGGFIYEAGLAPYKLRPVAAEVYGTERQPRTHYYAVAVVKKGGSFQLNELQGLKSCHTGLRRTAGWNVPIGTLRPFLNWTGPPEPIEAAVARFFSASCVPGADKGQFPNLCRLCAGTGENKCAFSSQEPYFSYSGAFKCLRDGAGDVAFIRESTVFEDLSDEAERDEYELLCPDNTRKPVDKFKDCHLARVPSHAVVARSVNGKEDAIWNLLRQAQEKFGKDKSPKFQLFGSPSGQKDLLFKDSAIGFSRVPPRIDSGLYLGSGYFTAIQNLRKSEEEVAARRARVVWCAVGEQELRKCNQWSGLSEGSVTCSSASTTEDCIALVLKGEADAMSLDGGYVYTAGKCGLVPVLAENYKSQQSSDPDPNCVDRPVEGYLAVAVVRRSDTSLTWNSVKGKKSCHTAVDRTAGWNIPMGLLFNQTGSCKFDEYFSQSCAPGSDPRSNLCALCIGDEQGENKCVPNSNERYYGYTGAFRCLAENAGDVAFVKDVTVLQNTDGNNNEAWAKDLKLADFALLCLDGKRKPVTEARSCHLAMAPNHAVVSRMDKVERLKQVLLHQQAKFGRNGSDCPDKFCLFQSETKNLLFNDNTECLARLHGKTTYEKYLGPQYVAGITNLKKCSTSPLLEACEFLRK
UniProt P02533, sequence (P02533 whole entry): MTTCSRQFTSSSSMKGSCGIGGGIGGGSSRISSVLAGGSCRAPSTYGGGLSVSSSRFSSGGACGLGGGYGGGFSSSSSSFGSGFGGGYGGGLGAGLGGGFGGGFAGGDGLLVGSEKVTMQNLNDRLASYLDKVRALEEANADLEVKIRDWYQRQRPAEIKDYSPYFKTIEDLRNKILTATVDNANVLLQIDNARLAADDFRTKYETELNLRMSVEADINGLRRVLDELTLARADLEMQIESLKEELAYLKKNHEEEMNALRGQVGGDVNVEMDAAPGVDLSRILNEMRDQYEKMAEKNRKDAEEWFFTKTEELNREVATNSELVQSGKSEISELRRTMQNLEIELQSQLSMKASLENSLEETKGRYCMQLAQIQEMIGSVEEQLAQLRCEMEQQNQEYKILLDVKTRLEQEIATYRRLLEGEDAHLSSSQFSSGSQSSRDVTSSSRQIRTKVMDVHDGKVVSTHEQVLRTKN
UniProt Q9UII2, sequence (Q9UII2 whole entry): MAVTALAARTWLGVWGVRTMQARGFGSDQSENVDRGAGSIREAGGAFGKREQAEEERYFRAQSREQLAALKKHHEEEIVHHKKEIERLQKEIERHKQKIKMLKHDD

Compound in the experiment: C#CCNC(=O)CCSSCCC(=O)NCCc1ccc(C=O)c(C=O)c1
As to the kind of experiment: lysine labeling ratio R10:1 (500 µM / 50 µM probe), SILAC-ABPP in living cells; higher = lower intrinsic lysine reactivity toward the probe, active = 2 or less. As to conditions: HeLa; probe concentrations 500 vs 50 µM. The essentials:
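SILAC light and heavy living HeLa cells in PBS at room temperature were labelled with 50 µM or 500 µM of an alkyne-tagged, disulfide-linked lysine probe, with forward and reverse label swaps. Mixed lysates were clicked to biotin-azide, trypsin-digested, captured on neutravidin, DTT-released, alkylated and analysed by LC-MS/MS on a TIMS-TOF Pro. R is the filtered median high-probe/low-probe MS1 peptide ratio per lysine, then the median across forward and reverse replicates. Ratios are capped at 20.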
For the target “FLNB (lysine site: K1241) (UniProt O75369)”, the “lysine labeling ratio R10:1” value was 1.42 (active).
In the case of “NRP1 (lysine site: K509) (UniProt O14786)”, the “lysine labeling ratio R10:1” value is 5.12.
“FLNB (lysine site: K1955) (UniProt O75369)”: the “lysine labeling ratio R10:1” value is 1.23 (active).
The figure for “CLTC (lysine site: K1501) (UniProt Q00610)” is 2.77.
Regarding “LDHA (lysine site: K155) (UniProt P00338)”, the “lysine labeling ratio R10:1” value was 2.54.
In the case of “NEGR1 (lysine site: K52) (UniProt Q7Z3B1)” it was 4.69.
In the case of F2 (lysine site: K384) (UniProt P00734) it was 4.42.
The figure for “SPTAN1 (lysine site: K1759) (UniProt Q13813)” is 4.65; for “PSMB1 (lysine site: K204) (UniProt P20618)” it is 2.46; for “VCL (lysine site: K453) (UniProt P18206)” it is 3.28.
“ENG (lysine site: K291) (UniProt P17813)”: the “lysine labeling ratio R10:1” value was 5.59.
For “MYH9 (lysine site: K1867) (UniProt P35579)”, the “lysine labeling ratio R10:1” value is 2.53.
Turning to “FLNA (lysine site: K520) (UniProt P21333)”, the “lysine labeling ratio R10:1” value is 2.73.
In the case of “GSN (lysine site: K193) (UniProt P06396)” it was 2.07.
As to UniProt P62316 (lysine site: K18), the “lysine labeling ratio R10:1” value was 2.06.
Regarding “MSLN (lysine site: K559) (UniProt Q13421)”, the “lysine labeling ratio R10:1” value is 2.61.
“VIM (lysine site: K334) (UniProt P08670)”: the “lysine labeling ratio R10:1” value was 5.58.
For “CD58 (lysine site: K78) (UniProt P19256)”, the “lysine labeling ratio R10:1” value is 8.22.
In the case of UniProt Q9H336 (lysine site: K242), the “lysine labeling ratio R10:1” value is 2.36.
The figure for “FLOT1 (lysine site: K220) (UniProt O75955)” is 2.84.
The figure for “DDX5 (lysine site: K391) (UniProt P17844)” is 10.4; for “IGSF3 (lysine site: K884) (UniProt O75054)” it is 4.12.
In the case of “SPTAN1 (lysine site: K1288) (UniProt Q13813)”, the “lysine labeling ratio R10:1” value is 1.21 (active).
Consider “LTF (lysine site: K320) (UniProt P02788)”, for which the “lysine labeling ratio R10:1” value is 1.48 (active).
The figure for “AHCY (lysine site: K204) (UniProt P23526)” is 1.25 (active); for “TKT (lysine site: K204) (UniProt P29401)” it is 10.2.
The figure for “ACTR3 (lysine site: K348) (UniProt P61158)” is 1.4 (active).
Regarding “TPI1 (lysine site: K194) (UniProt P60174)”, the “lysine labeling ratio R10:1” value is 1.22 (active).
On to “HNRNPU (lysine site: K265) (UniProt Q00839)”, for which the “lysine labeling ratio R10:1” value is 2.4.
The figure for “VAPB (lysine site: K174) (UniProt O95292)” is 1.61 (active); for “YBX1 (lysine site: K170) (UniProt P67809)” it is 9.44; for “TKT (lysine site: K353) (UniProt P29401)” it is 6.
On to UniProt Q9H336 (lysine site: K304), for which the “lysine labeling ratio R10:1” value was 2.33.
The figure for UniProt P02533 (lysine site: K251) is 5.36; for UniProt Q9UII2 (lysine site: K49) it is 3.39; for “EDIL3 (lysine site: K444) (UniProt O43854)” it is 3.53.
As for UniProt P62249 (lysine site: K130), the “lysine labeling ratio R10:1” value is 4.97.
As to “SUB1 (lysine site: K68) (UniProt P53999)”, the “lysine labeling ratio R10:1” value was 8.07.
In the case of “MSN (lysine site: K165) (UniProt P26038)” it was 3.56; in that of “HNRNPA2B1 (lysine site: K120) (UniProt P22626)”, 5.33.

The record behind these values is the supplement of paper PMC11001985.
